Compound activity deposited in PubChem by National Center for Advancing Translational Sciences (NCATS).
Only a selection was taken, and hits are over-represented in it overall.
12-LOX inh: ALOX12 (human) lipoxygenase inhibition; hit rate 1.1% among 580,000; P18054; AID 1671190; Potency, µM (top dose mostly 108 µM), inactives show at the highest dose activity change, negative = inhibition, hits mostly inhibitors; purified 12hLO, xylenol orange hydroperoxide absorbance; note: potency is the fitted concentration of half-maximal effect
Target sequence (P18054 whole entry, looked up): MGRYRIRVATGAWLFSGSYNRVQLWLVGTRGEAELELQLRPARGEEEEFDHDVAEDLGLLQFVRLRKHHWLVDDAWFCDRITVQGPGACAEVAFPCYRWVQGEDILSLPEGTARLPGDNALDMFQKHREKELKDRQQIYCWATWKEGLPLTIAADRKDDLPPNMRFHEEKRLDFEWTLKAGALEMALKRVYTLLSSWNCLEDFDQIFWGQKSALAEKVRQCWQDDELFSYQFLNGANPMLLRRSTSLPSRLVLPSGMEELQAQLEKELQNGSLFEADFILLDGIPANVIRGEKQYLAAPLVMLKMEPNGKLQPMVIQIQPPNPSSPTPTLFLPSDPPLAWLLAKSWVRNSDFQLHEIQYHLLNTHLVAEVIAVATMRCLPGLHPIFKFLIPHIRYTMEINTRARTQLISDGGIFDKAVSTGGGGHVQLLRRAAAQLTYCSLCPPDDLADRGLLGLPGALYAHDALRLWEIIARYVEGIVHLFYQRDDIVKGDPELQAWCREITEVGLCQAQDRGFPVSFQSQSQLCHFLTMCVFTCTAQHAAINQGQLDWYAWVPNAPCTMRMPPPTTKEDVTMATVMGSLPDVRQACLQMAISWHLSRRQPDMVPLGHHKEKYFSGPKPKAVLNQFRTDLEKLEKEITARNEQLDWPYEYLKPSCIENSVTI
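Purified human 12hLO (150 nM final) in 25 mM Hepes, 0.01% Triton X-100, pH 7.0 was preincubated 15 min at room temperature with compound. Then 40 uM arachidonic acid was added, 30 min. Hydroperoxide was read by Fe-XO absorbance ratio 573/405 nm.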
IL-1B inflam inh: blocks inflammasome-driven IL-1 beta release. THP-1 LPS/ATP IL-1B secretion, AlphaLISA, 16 h; stronger effect = lower value. activity change, % at 57.5 µM. hit rate 4.7% among 360,000. AID 743279; in the data active = activity change below about -50%; inconclusive = mostly about -30% to -49%
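Secreted IL-1B measured by AlphaLISA bead assay after 16 h compound exposure of THP-1 cells; compounds (final up to 57.5 uM) added 1 h before LPS (250 ng/mL) and ATP (1.25 mM) stimulation; lower signal means less secretion.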
DT40 TDP1 CPT: DT40-hTDP1 cell growth loss with CPT. Potency, µM (doses to about 46.2 µM), inactives show at the highest dose activity change, negative = growth inhibition, hits mostly inhibitors. hit rate 12% among 420,000. chicken DT40 Tdp1-/-;hTDP1 cells + 20 nM CPT, ATP luminescence, 48 h. AID 686979; note: potency is the fitted concentration of half-maximal effect; nearly all actives have a fitted effect of over 55% in size
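Cell growth measured by CellTiter-Glo luminescence after a minimum 48 h, 37 C compound exposure with 20 nM CPT in Tdp1-knockout DT40 cells stably expressing hTDP1, seeded 400/well; qHTS titration format.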
HT1080NT lethal: kills 2HG-producing HT-1080-NT fibrosarcoma cells. hit rate 1.6% among 360,000. Potency, µM (top dose mostly 46.1 µM), without a hit: at the top dose activity, negative = less viability, hits mostly cytotoxic. HT-1080-NT fibrosarcoma viability, CellTiter-Glo ATP luminescence, 48 h;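 note: NT is the 2HG producing partner of a matched IDH1 knockdown line; potency is the fitted concentration of half-maximal effect; 0% = DMSO-treated cells and -100% = media-only wells without cells; nearly all actives have a fitted effect of over 55% in size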
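Viability of the 2HG-overproducing fibrosarcoma line after 48 hours of compound exposure at 37 degrees C was determined by luminescence with CellTiter-Glo, and concentration-effect curves were then fitted and categorized.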
TDP1 cell noCPT: qHTS for Inhibitors of human tyrosyl-DNA phosphodiesterase 1 (TDP1): qHTS in cells in absence of CPT. DT40 Tdp1-/- hTDP1 cells, no CPT, ATP luminescence, 48 h. AID 686978, 2013. hit rate 15% among 420,000. Potency, µM (titrated, usually from 46.2 µM), inactives show at the top dose activity change, negative = growth inhibition, actives largely listed as inhibitors; note: potency is the fitted concentration of half-maximal effect; nearly all actives have a fitted effect of over 55% in size
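Camptothecin absent (DMSO only). Human TDP1-complemented DT40 knockout cells, 400 cells/well, 37 °C for minimum 48 hr; ATP measured via CellTiter-Glo, 30 min dark incubation, luminescence.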
HT1080 IDH1KD tx: HT-1080 IDH1 knockdown cell toxicity (counter line); HT-1080 IDH1 knockdown viability, ATP luminescence, 48 h; Potency, µM (highest dose often 46.1 µM), without a hit: top-dose activity, negative = toxicity, hits mostly cytotoxic; hit rate 2% among 360,000;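 note: potency is the fitted concentration of half-maximal effect; 0% = DMSO wells and -100% = cell-free medium wells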
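HT-1080-IDH1KD cells (IDH1 knocked down), 750/well in RPMI with 5% FBS, treated with compound 48 h at 37 degrees C. Viability by CellTiter-Glo luminescence, normalised to DMSO and no-cell wells; concentration-response curves classed.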
The depositor's hits bear a star; ? = inconclusive; nt = no result shown; [ ] = another dose, or the depositor's remark. Unless noted, calls come from the whole dose curve; as a rule, active = well fitted curve in the direction sought with a large enough effect; inconclusive = small, poorly fitted or top-dose-only effect, or another doubt; inactive = no such curve, though single readings can be large; an effect the other way counts as inactive or inconclusive. Unless noted, % is set by controls: 0 for no effect and ±100 for the full control effect.

SMILES	12-LOX inh	IL-1B inflam inh	DT40 TDP1 CPT	HT1080NT lethal	TDP1 cell noCPT	HT1080 IDH1KD tx
COc1ccc(CCNC(=O)c2[nH]c(C)c(C(C)=O)c2C)cc1	0%	-16	-16%	8%	-17%	2%
CN1CC(c2ccccc2)CC2(CCN(C(=O)CCN3CCCC3=O)CC2)C1 (stereo not drawn)	27%	nt	nt	nt	nt	nt
CCOC(=O)c1ccc(-c2ccc(/C=C(\C#N)C(=O)Nc3cccc(C)c3)o2)cc1	-13%	nt	nt	nt	nt	nt
CC(C)CCN1CCn2c(nnc2-c2cccnc2)C1	58%[176 µM]	nt	nt	nt	nt	nt
CC1=NN(C(N)=S)C(=O)C1N=Nc1ccc(C)c(Br)c1 (stereo not drawn)	204%	12	13µM*	-2%	16µM*	-13%
Cn1c(SCC(=O)NCc2ccccc2)ncc(C(=O)Nc2ccccc2)c1=O	3%	19	12µM*	-5%	?	-3%
O=C1CCCN1CCCN1C(=O)[C@H]2CN(Cc3cccc(Cl)c3F)C[C@H]2C1=O	47%	nt	nt	nt	nt	nt
CC(C)C[C@H]1CNC(=S)N1CC1CCCN1C[C@H](CC(C)C)N1C[C@H](Cc2ccc(O)cc2)N(CC2CCCCCC2)C1=S (stereo partly drawn)	?	-5	23µM*	-2%	18µM*	-3%
O=C1c2ccccc2C(=O)c2c1oc(C(F)(F)F)c2C(=O)c1ccccc1	?	-84*	12µM*	?	16µM*	23µM*
S=c1[nH]nc(-c2ccncc2)n1/N=C/C=C/c1ccccc1	?	0	-24%	-6%	?	-4%
CCOC(=O)NC1CCc2cc(OC)c(OC)c(OC)c2-c2ccc(SC)c(=O)cc21 (stereo not drawn)	?	45	0.01µM*	0.0092µM*	0.016µM*	0.1µM*
COc1ccc2c(-c3cnc(N4CCOCC4)nc3)c(-c3ccc(S(C)(=O)=O)cc3)sc2c1	-12%	-29	15µM*	3%	15µM*	11%
COc1ccc(N2CC3CCC(C2)N3C(=O)c2ccc3c(c2)OCO3)cc1	12%[6.33 µM]	nt	nt	nt	nt	nt
Cc1ccc(CNC(=O)c2ccc(C(F)(F)F)cc2)cc1	0%	nt	nt	nt	nt	nt
Cc1cc(C)c(NC(=O)CS(=O)CC(=O)Nc2ccc(N3CCOCC3)cc2)c(C)c1 (stereo not drawn)	-4%	18	2%	5%	-13%	-1%
Cc1no[n+]([O-])c1COc1ccc(/C=C2\NC(=S)NC2=O)cc1	-6%	-53*	-15%	-5%	-25%	-5%
O=C(/C=C\c1ccco1)NC(=S)Nc1ccccc1O	?	-10	18µM*	?	?	?
CCOC(=O)C1=CCN(S(=O)(=O)c2ccccc2Cl)C1c1ccc(C)cc1 (stereo not drawn)	-10%	20	26µM*	0%	18µM*	-4%
O=[N+]([O-])c1ccc(O)c(/C=N/NC2=NS(=O)(=O)c3ccccc32)c1	-7%	-11	4.1µM*	-7%	0.52µM*	18%
CCOC(=O)c1sc(Nc2nc(C)cc(OC)n2)nc1C	1%	72	?	16%	13µM*	6%
CC1CC(=Cc2ccc([N+](=O)[O-])cc2)C(=O)O1 (stereo not drawn)	5%	-13	1%	2%	-19%	11%
C[C@@H]1CN([C@@H](C)CO)C(=O)c2cc(NC(=O)Nc3cccc4ccccc34)ccc2O[C@@H](C)CCCCO[C@H]1CN(C)C(=O)c1ccccc1	3%	37	?	5%	21µM*	-3%
CC1CCCCN1CCNC(=O)c1ccc2c(=O)n(Cc3ccc(Cl)cc3)c(=S)[nH]c2c1 (stereo not drawn)	?	-97*	?	21µM*	?	23µM*
COc1ccc(CN2CCCCCNC(=O)[C@@H]3CCC[C@@H]32)cc1Cn1ccnc1	319%	nt	nt	nt	nt	nt
Cc1ccc(Cl)cc1N1CCN(CCCNc2ncnc3onc(-c4ccc(Cl)cc4)c23)CC1	0%	nt	?	nt	?	nt
SMILES	12-LOX inh	IL-1B inflam inh	DT40 TDP1 CPT	HT1080NT lethal	TDP1 cell noCPT	HT1080 IDH1KD tx
Cc1ccc(C(=O)NC(=S)NNC(=O)c2ccccc2)cc1	?	46	?	-19%	?	-25%
CC(=O)Nc1ccc(Nc2nc3ccccc3n3cnnc23)cc1	0%	-2	-8%	8%	-6%	6%
COc1ccc(OCCn2c(N)nc3ccccc32)cc1	-11%	-21	?	-21%	23µM*	-20%
CC(=O)Oc1ccc(C2=Cc3ccc(OC(C)=O)cc3OC2C)cc1 (stereo not drawn)	-11%	9	18µM*	?	12µM*	16µM*
O=C(COc1cccc2c1CCNC2=O)Nc1ccc(Cl)cc1	-3%	-3	18µM*	-2%	?	-17%
COc1ccc(C(=O)NC2CCCc3c2cnn3-c2cccc(C)c2C)o1 (stereo not drawn)	2%	0	21µM*	21µM*	23µM*	?
Cc1ccc2occ(CC(=O)N(Cc3ccccc3Cl)C3CCS(=O)(=O)C3)c2c1 (stereo not drawn)	4%	nt	?	nt	23µM*	nt
CC1=NN(C(N)=S)C(=O)C1N=Nc1ccccc1Cl (stereo not drawn)	-16%	-7	5.8µM*	-1%	2.9µM*	4%
COc1cc(COc2cc(N)c(Cl)cc2C(=O)CCC2CCN(CCNS(C)(=O)=O)CC2)cc(OC)c1	-28%	nt	27µM*	nt	16µM*	nt
COc1cccc(OC)c1CN1CCC2(CC1)CC(O)CCO2 (stereo not drawn)	9%	nt	nt	nt	nt	nt
O=C(Nc1ccc2oc(=O)ccc2c1)c1ccccc1	16%	nt	nt	nt	nt	nt
COc1ccc(-c2ccnc(SCC(=O)c3ccc(Br)cc3)n2)cc1	5%	-2	?	13%	?	12%
COc1ccccc1NC(=O)CSc1nc2c(oc3ccccc32)c(=O)n1-c1ccccc1F	-21%	nt	13µM*	nt	9.2µM*	nt
O=C(CSc1nc(C2CC2)nc2sc3c(c12)CCCC3)NCc1ccco1	6%	0	2%	0%	-12%	4%
Cc1ccc(-n2c(C3CCN(C(=O)c4ccc5ccccc5n4)CC3)n[nH]c2=O)cc1	-12%	nt	nt	nt	nt	nt
